# Results filed as inconclusive are left out. Entries that show only a call come without a potency. The source made the active and inactive calls. Unless noted, calls come from the whole dose curve; as a rule, active = well fitted curve in the direction sought with a large enough effect; inconclusive = small, poorly fitted or top-dose-only effect, or another doubt; inactive = no such curve, though single readings can be large; an effect the other way counts as inactive or inconclusive.
# Key:
# [1] = target: alpha-glucosidase (Oryza sativa, rice) (UniProt Q653V4); test: Counterscreen for Glucocerebrosidase Inhibitors: qHTS Assay for Rice alpha-Glucosidase at pH 5.0 (AID 997)
# Summary of the method: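 Endpoint fluorogenic assay at pH 5.0: compounds (0.7 nM to 77 uM) titrated against 4 nM rice enzyme and 400 uM 4-MU-alpha-glucoside for 20 min at room temperature; NaOH/glycine stop, read ex 365/em 440 nm, Hill-fitted AC50.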
# [2] = target: Cytochrome P450 2C9 (Homo sapiens) (UniProt P11712); test: Cytochrome P450 family 2 subfamily C member 9 (CYP2C9) small molecule antagonists: luciferase biochemical (cell-free) qHTS assay (AID 1645842; active = well fitted curve in the direction sought with a large enough effect in the repeat runs; an effect the other way counts as inactive or inconclusive; note: nearly all actives have a fitted effect of over 55% in size)
# Summary of the method: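 P450-Glo CYP2C9 system: proluciferin substrate with enzyme in mix containing 0.4% BSA, 10 min at room temperature, then NADPH regeneration solution added and incubated 1 h at 37C. Detection reagent stopped reaction; luminescence read after 20 min as RLU.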
# [3] = target: ATP-dependent 6-phosphofructokinase (Trypanosoma brucei brucei) (UniProt O15648); test: qHTS Assay to Find Inhibitors of T. brucei phosphofructokinase: hit validation (AID 492961);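 note: luminescence reports ADP formed as PFK phosphorylates fructose-6-phosphate with ATP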
# Summary of the method: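 Measures ADP output of PFK (1.25 nM) at 0.1 mM ATP, 0.5 mM F6P, pH 8.0 TEA buffer with 5 mM MgCl2. No-enzyme wells define full inhibition; uninhibited enzyme wells define zero.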
# [4] = system: ATS189; test: qHTS profiling for inhibitors of Plasmodium falciparum proliferation (AID 504749); note: nearly all actives have a fitted effect of over 60% in size; note: potency is the fitted concentration of half-maximal effect; conditions: P. falciparum in erythrocytes, SYBR Green DNA, 72 h; series mostly up to 12.8 µM
# Summary of the method: (§1)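 SYBR Green fluorescence of parasite DNA, read after lysis and overnight dark incubation, measured growth over 72 h in erythrocyte culture at 0.3% parasitemia and 2.5% hematocrit. Data normalised to DMSO and 0.29 uM artemisinin, with plate-drift correction.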
# [5] = system: ATS95; test: as above; conditions: P. falciparum in erythrocytes, SYBR Green DNA, 72 h; series mostly up to 12.8 µM
# Summary of the method: as §1
# [6] = system: CP185; test: as above; conditions: P. falciparum in erythrocytes, SYBR Green DNA, 72 h; series mostly up to 12.8 µM
# Summary of the method: as §1
# [7] = system: CP201; test: as above; conditions: P. falciparum in erythrocytes, SYBR Green DNA, 72 h; series mostly up to 12.8 µM
# Summary of the method: as §1
# [8] = system: CP238; test: as above; conditions: P. falciparum in erythrocytes, SYBR Green DNA, 72 h; series mostly up to 12.8 µM
# Summary of the method: as §1
# [9] = system: CP266; test: as above; conditions: P. falciparum in erythrocytes, SYBR Green DNA, 72 h; series mostly up to 28.7 µM
# Summary of the method: as §1
# [10] = system: CP305; test: as above; conditions: P. falciparum in erythrocytes, SYBR Green DNA, 72 h; series mostly up to 12.8 µM
# Summary of the method: as §1
# [11] = system: CP325; test: as above; conditions: P. falciparum in erythrocytes, SYBR Green DNA, 72 h; series mostly up to 12.8 µM
# Summary of the method: as §1
# [12] = system: CP335; test: as above; conditions: P. falciparum in erythrocytes, SYBR Green DNA, 72 h; series mostly up to 12.8 µM
# Summary of the method: as §1
# [13] = system: DFO2036; test: as above; conditions: P. falciparum in erythrocytes, SYBR Green DNA, 72 h; series mostly up to 12.8 µM
# Summary of the method: as §1
# [14] = system: ECU; test: as above; conditions: P. falciparum in erythrocytes, SYBR Green DNA, 72 h; series mostly up to 12.8 µM
# Summary of the method: as §1
# [15] = system: HB3; test: as above; conditions: P. falciparum in erythrocytes, SYBR Green DNA, 72 h; series mostly up to 12.8 µM
# Summary of the method: as §1
# [16] = system: PC26; test: as above; conditions: P. falciparum in erythrocytes, SYBR Green DNA, 72 h; series mostly up to 12.8 µM
# Summary of the method: as §1
# [17] = system: PC49; test: as above; conditions: P. falciparum in erythrocytes, SYBR Green DNA, 72 h; series mostly up to 12.8 µM
# Summary of the method: as §1
# [18] = system: SC27B; test: as above; conditions: P. falciparum in erythrocytes, SYBR Green DNA, 72 h; series mostly up to 12.8 µM
# Summary of the method: as §1
# [19] = system: TAB109; test: as above; conditions: P. falciparum in erythrocytes, SYBR Green DNA, 72 h; series mostly up to 12.8 µM
# Summary of the method: as §1
# [20] = system: TAB113; test: as above; conditions: P. falciparum in erythrocytes, SYBR Green DNA, 72 h; series mostly up to 12.8 µM
# Summary of the method: as §1
# Chain of ATP-dependent 6-phosphofructokinase (Trypanosoma brucei brucei) (O15648 whole entry, looked up): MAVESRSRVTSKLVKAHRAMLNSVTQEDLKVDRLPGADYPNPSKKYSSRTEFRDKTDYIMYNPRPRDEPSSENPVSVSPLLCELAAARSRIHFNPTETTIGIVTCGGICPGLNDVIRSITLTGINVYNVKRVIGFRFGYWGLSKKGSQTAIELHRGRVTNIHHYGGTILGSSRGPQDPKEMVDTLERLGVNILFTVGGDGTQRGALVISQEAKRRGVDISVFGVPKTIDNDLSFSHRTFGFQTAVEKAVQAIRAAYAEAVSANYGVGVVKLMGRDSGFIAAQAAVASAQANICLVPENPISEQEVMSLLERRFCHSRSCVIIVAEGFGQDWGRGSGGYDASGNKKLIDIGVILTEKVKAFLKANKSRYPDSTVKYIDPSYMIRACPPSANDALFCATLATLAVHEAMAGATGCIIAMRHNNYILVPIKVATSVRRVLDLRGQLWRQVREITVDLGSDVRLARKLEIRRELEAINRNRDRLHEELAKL
# Chain of Cytochrome P450 2C9 (Homo sapiens) (P11712 whole entry, looked up): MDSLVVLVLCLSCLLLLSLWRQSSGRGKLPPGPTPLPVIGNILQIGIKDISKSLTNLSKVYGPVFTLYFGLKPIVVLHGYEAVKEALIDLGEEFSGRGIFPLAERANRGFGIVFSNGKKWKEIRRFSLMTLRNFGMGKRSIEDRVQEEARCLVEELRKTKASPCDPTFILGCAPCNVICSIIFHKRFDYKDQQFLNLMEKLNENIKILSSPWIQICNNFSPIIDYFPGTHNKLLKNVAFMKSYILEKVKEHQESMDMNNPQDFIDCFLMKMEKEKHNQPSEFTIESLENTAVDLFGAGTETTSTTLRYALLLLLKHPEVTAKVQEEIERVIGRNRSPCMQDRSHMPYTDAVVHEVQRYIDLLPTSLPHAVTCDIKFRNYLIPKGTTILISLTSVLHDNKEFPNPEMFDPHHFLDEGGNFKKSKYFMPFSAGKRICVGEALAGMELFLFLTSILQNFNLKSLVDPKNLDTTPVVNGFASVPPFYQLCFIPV
smiles,measurement,setting,value
Oc1cc2c(c(Cl)c1O)CCNC[C@H]2c1ccccc1,outcome,[1],inactive
NC(Cc1ccc(O)c(O)c1)C(=O)O (stereo not given),Potency,[2],inactive
COc1cc(/C=C/C(=O)/C=C(O)/C=C/c2ccc(O)c(OC)c2)ccc1O,outcome,[3],inactive
same,Potency,[4],inactive
same,Potency,[5],inactive
same,Potency,[6],inactive
same,Potency,[7],inactive
same,Potency,[8],inactive
same,Potency,[9],inactive
same,Potency,[10],inactive
same,Potency,[11],inactive
same,Potency,[12],inactive
same,Potency,[13],inactive
same,Potency,[14],inactive
same,Potency,[15],inactive
same,Potency,[16],12 µM (active)
same,Potency,[17],inactive
same,Potency,[18],inactive
same,Potency,[19],inactive
same,Potency,[20],inactive
COC(=O)c1c(C)cc(OC(=O)c2c(C)cc(O)c(C=O)c2O)c(C)c1O,Potency,[2],inactive
Cc1cc(/C=C\c2ccc3cc(N(C)C)ccc3[n+]2C)c(C)n1-c1ccccc1,outcome,[3],inactive
same,Potency,[4],3.16 µM (active)
same,Potency,[5],1.58 µM (active)
same,Potency,[6],1.58 µM (active)
same,Potency,[7],3.22 µM (active)
same,Potency,[8],1.58 µM (active)
same,Potency,[9],2.87 µM (active)
same,Potency,[10],2.56 µM (active)
same,Potency,[11],2.56 µM (active)
same,Potency,[12],0.572 µM (active)
same,Potency,[13],1.78 µM (active)
same,Potency,[14],2.51 µM (active)
same,Potency,[15],2.82 µM (active)
same,Potency,[16],3.61 µM (active)
same,Potency,[17],3.16 µM (active)
same,Potency,[18],2.51 µM (active)
same,Potency,[19],1.41 µM (active)
same,Potency,[20],1.78 µM (active)
NC(=NCc1ccc(Cl)c(Cl)c1)NC(=O)c1nc(Cl)c(N)nc1N,outcome,[1],inactive

# From PubChem BioAssay (NCATS)
